Compounds with a hit are over-represented: about 3.5% of the library has one in this group of screens.
TEAD-YAP block = TEAD-YAP interaction inhibition, primary screen, TEAD-YAP interaction inhibitor project, luminescence, HEK-TIYL cells; TEAD-Gal4/YAP UAS-luciferase luminescence; inhibition, % at 9.12 µM; 640,000 compounds, 1.4% hits; AID 1259422, 2018; in the data active means inhibition above about 32%;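 further: 0% = median of test compound wells and 100% = reference inhibitor wells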
MITF primary = MITF inhibitors, primary screen, biochemical, AlphaScreen, human; AID 1259374, 2018; inhibition, % at 2.6 µM; 650,000 compounds, 0.91% hits; AlphaScreen MITF homodimerization, bead proximity signal; in the data active means inhibition above about 50%;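 further: 0% = vehicle wells with protein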
FBW7 act = FBW7 E3 ligase activators, primary screen, biochemical, AlphaScreen, human | F-box/WD repeat-containing protein 7 (Homo sapiens), Q969H0 | AlphaScreen FBW7–phospho-cyclin E peptide binding, activator screen | normalized activity (activation), % at 26.1 µM | 650,000 compounds, 0.13% hits | AID 1259310, 2017; in the data active means normalized activity above about 1.9%;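 further: purified mutant Fbw7 with reduced substrate affinity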
GPR151 activ = activators of human GPR151, primary screen, cell-based, PathHunter beta-arrestin, luminescence | G-protein coupled receptor 151 (Homo sapiens), Q8TDV0 | PathHunter beta-arrestin GPR151 cells | activation, % at 11.2 µM | 650,000 compounds, 1% hits; in the data active means activation above about 4.9%;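 further: 0% = median of compound wells and 100% = cells with positive control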
Target sequence (Q8TDV0 whole entry, looked up): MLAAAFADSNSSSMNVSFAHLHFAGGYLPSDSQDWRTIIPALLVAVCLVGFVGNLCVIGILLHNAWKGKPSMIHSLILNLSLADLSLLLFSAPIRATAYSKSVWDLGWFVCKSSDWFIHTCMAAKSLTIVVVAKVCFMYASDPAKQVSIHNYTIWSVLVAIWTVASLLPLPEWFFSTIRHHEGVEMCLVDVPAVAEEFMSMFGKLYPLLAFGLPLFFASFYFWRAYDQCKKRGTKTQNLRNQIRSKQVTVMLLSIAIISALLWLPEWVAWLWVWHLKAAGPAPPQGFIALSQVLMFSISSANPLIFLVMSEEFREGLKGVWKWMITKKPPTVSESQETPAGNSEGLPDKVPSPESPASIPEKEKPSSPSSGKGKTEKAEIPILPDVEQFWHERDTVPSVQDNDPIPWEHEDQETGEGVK
* = called active by the depositor; . = no result given.

SMILES	TEAD-YAP block	MITF primary	FBW7 act	GPR151 activ
Cc1ncc2c(NCCN(C)C)nc3ccccc3n12	46*	11	0	1
COc1ccc(S(=O)(=O)Oc2ccc(C=C3C(=O)NC(=S)NC3=O)cc2OC)cc1	54*	-6	0	0
CCSc1nc2c(c(=O)n1-c1ccccc1C)C1(CCCC1)Cc1ccccc1-2	7	-6	0	1
CCCc1cc(C(=O)Nc2cccc(O)c2)no1	74*	7	1	-5
CC[n+]1ccc(/C=C2\C=Cc3cc(C)ccc3N2C)cc1	58*	20	0	0
Cc1cc(C(F)(F)F)n2nc(N)nc2n1	1	19	0	2
CC(=O)N(C)C1=C(N2CCCCC2)C(=O)c2ccccc2C1=O	91*	0	0	-1
O=C(/C=C/c1ccc(F)cc1)c1ccc(N2CCOCC2)cc1	-13	2	0	1
Cc1ccc(NC2OC(C)C(O)C(O)C2O)cc1C (stereo unspecified)	11	4	2.5*	-2
CC(C)n1nc(C(=O)NN)c2ccccc2c1=O	51*	-7	0	0
COc1ccc(CCNc2cc(N3CCN(CCO)CC3)ccc2[N+](=O)[O-])cc1OC	64*	10	0	2
COCCNc1cc(-c2ccccn2)nc(-c2ccccc2)n1	17	1	0	-1
COC(=O)c1c(C)oc2cc(C)c(NS(=O)(=O)c3ccc(Br)cc3)cc12	34*	2	0	0
O=C(/C=C/Nc1ccccc1[N+](=O)[O-])c1ccccc1	67*	11	0	-5
Fc1ccc2c(c1)nc(NCc1ccncc1)c1nccn12	49*	1	0	-1
CCOC(=O)c1c(C)oc2ccc(NS(=O)(=O)c3ccc(OCC)cc3)cc12	54*	13	0	1
O=C(N/N=C/c1cccc([N+](=O)[O-])c1)NC12CC3CC(CC(C3)C1)C2	-16	-2	0	-2
CC(C)(O)C(=O)/C=C/c1cccc([N+](=O)[O-])c1	48*	0	0	-1
Cc1ccc(/C=C2/SC(=S)N(CCC(=O)O)C2=O)o1	1	39	0	0
CC(=O)c1c(C)[nH]c(C(=O)OCC(=O)Nc2nc(-c3ccc(C)cc3)cs2)c1C	37*	-13	1	2
COCCNC(=O)c1ccc(Cl)c(S(=O)(=O)Nc2ccc(C)c(C)c2)c1	5	6	0	2
CCCOc1ccc(/C=N/NC(=O)C(C)Sc2ccccn2)cc1 (stereo unspecified)	8	-9	0	1
Cc1cccc(NC(=O)CSc2nc(C)cc(C)c2C#N)n1	81*	-14	0	0
c1ccc2c(Nc3nc(Nc4ccc(N5CCOCC5)cc4)c4ncn(-c5ccsc5)c4n3)nccc2c1	73*	16	0	-1
Nc1ccc(-c2cnc3c(N4CCN(C(=O)c5ccco5)CC4)nccn23)cc1	-60	-8	0	-1
SMILES	TEAD-YAP block	MITF primary	FBW7 act	GPR151 activ
Cn1nc(CC(=O)Nc2ccc(Oc3ccccc3)cc2)c2ccccc2c1=O	40*	5	0	3
Clc1ccc(-n2cc(-c3ccccc3)c3c(NCCCN4CCOCC4)ncnc32)cc1	3	3	0	0
CCOC(=O)N1CCc2c(sc(NC(=O)c3cc(Cl)sc3Cl)c2C#N)C1	32*	-6	0	-1
Cc1nc(NCc2ccccn2)c2cc(C)sc2n1	12	10	0	3
CC(C)n1cnc2c(NCc3nc4ccccc4[nH]3)nc(Nc3cnccn3)nc21	78*	4	0	0
COc1ccc(/C=C2/SC(=Nc3ccc(O)cc3)NC2=O)c(OC)c1OC	0	0	0	2
O=C(O)/C=C\C(=O)Nc1ccc2cn[nH]c2c1	47*	-5	-1	0
COc1ccc(C=O)cc1OS(=O)(=O)c1ccc(Cl)cc1	25	4	0	-1
Cc1ccc(-c2nnc(Nc3ccccc3)o2)cc1	44*	5	0	-10
Cc1cc(C)cc(OCC(=O)OC2CCOC2=O)c1 (stereo unspecified)	14	-4	0	1
Cc1ccc2c(c1)C(=O)C(=O)N2CCCl	60*	0	0	1
CCC(=O)Nc1c2c(nc3c1CCC3)CCCC2	-3	8	0	-1
Cc1cc(C)cc(NC(=O)COC(=O)c2cc[n+]([O-])cc2)c1	1	-5	0	0
CCOC(=O)/C(Sc1n[nH]c(=O)[nH]c1=O)=C(/C)O	2	-3	0	0
O=C(c1ccccc1)c1ccc(OCCCCN2CCOCC2)cc1	-3	48	1	-2
CC(C)(C)C1CCC(OC(=O)Nc2ccc3ccccc3c2)CC1 (stereo unspecified)	80*	-7	0	1
COc1ccccc1CNc1ccccc1SC	4	-17	0	0
COc1ccccc1CNc1nc(C)nc2sc(C)cc12	48*	1	0	2
COc1cc(NC(=O)CC(C)C)ccc1NC(=O)c1cc2ccccc2o1	-34	-3	0	-1
COC(=O)c1ccc(/C=C(/C#N)C(=O)Nc2ccc(O)cc2)cc1	-2	-7	0	-2
CC1=C(C#N)C(c2ccccc2Cl)C2=C(CC(c3ccccc3)CC2=O)N1 (stereo unspecified)	33*	1	0	-1
O=C1C(Cl)=C(Nc2cccc(O)c2)C(=O)N1c1cccc(Cl)c1Cl	53*	10	0	-1
c1cncc(Nc2nc(Nc3ccc(N4CCOCC4)cc3)c3[nH]cnc3n2)c1	37*	3	0	1
CCCCC[C@H](O)/C=C/[C@H]1C(=O)C[C@H](O)[C@@H]1C/C=C\CCCC(=O)NC(CO)CO	.	-8	.	3
C=CCc1ccc(O)c(-c2cc(CC=C)ccc2O)c1	0	14	1	0
SMILES	TEAD-YAP block	MITF primary	FBW7 act	GPR151 activ
N#Cc1c(NC(=O)c2ccc([N+](=O)[O-])cc2[N+](=O)[O-])sc2c1CCCC2	2	-19	0	0
Nc1c(S(=O)(=O)O)cc2c3c(cccc13)C(=O)N(CCO)C2=O	-2	72*	0	2
CCOC(=O)C1=C(C)OC(N)=C(C#N)C1c1cc(Br)c(CC)s1 (stereo unspecified)	8	7	0	3
Cc1cncc2cccc(NC3CCCN(C(=O)C(O)c4ccc(Cl)cc4)C3)c12 (stereo unspecified)	42*	7	0	2
Cc1ccc(/C=C2\SC(=S)N(CCCC(=O)O)C2=O)o1	53*	31	0	0
CCc1ccc(NC(=O)CSc2ncc(-c3ccccc3)n2C)cc1	5	7	0	2
COc1cc([N+](=O)[O-])ccc1NC(=O)/C=C/c1ccc(Br)cc1	4	15	0	-1
